Bioassay records (PubChem)
SENP8 block-1: inhibitors of human SENP8 protease. 330,000 compounds, 1.2% hits. Q96LD8. inhibition, % at 10 µM. purified SENP8, Z-RLRGG-aminoluciferin cleavage, luminescence; in the data active = inhibition above about 50%
Target sequence (Q96LD8 whole entry, looked up): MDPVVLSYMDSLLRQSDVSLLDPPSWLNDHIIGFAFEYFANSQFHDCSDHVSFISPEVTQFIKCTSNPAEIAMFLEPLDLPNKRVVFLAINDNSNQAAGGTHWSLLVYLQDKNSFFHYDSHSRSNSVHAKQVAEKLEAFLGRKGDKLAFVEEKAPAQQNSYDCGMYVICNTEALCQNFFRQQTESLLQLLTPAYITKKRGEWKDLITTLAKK
SENP8 block-2: inhibitors of human SENP8 protease | 360,000 compounds, 0.64% hits | inhibition, % at 20 µM | AID 602440 | recombinant SENP8, Nedd8 substrate fluorescence; in the data active = inhibition mostly above about 40%, no sharp cut-off; inactive = mostly below about 27%
AHR activator: human AHR activation. P35869. AHR-responsive luciferase reporter cells, luminescence. activation, % at 5 µM. 320,000 compounds, 2.5% hits. AID 2796; in the data active = activation above about 47%;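 also: 0% = vehicle wells and 100% = reference agonist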
SENP7 inh: blocks the human protease SENP7; 330,000 compounds, 1.5% hits; inhibition, % at 5 µM; recombinant SENP7, Z-RLRGG-aminoluciferin luminescence, 40 min;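 active = inhibition above about 50% at the single test dose, limit read from the data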;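 also: plate controls were DMSO with enzyme for no effect and no enzyme buffer wells for full effect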
Target sequence (Q9BQF6 706-1050 limits assumed): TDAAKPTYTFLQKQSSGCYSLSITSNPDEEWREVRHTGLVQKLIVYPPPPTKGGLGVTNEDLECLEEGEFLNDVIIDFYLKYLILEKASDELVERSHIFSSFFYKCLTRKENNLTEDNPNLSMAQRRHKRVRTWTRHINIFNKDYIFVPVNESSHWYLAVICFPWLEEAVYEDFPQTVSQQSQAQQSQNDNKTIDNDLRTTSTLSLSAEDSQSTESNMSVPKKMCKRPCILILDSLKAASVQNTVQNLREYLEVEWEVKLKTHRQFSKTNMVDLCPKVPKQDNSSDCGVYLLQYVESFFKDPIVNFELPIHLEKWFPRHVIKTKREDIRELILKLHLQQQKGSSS
SENP6 block: SENP6 protease inhibition; 330,000 compounds, 1.8% hits; Q9GZR1; AID 2599; Recombinant SENP6 catalytic domain, aminoluciferin luminescence; inhibition, % at 10 µM;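 active = inhibition above about 50% at the single tested dose, limit read from the data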;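 also: plate controls were DMSO wells with enzyme for no effect and DMSO wells lacking enzyme for full effect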
EBI2 antag: EBI2 (human) antagonism; EBI2 beta-arrestin recruitment, luminescence, 7a,25-OHC stimulated; inhibition, % at 5 µM; AID 651636; 360,000 compounds, 0.81% hits; in the data active = inhibition above about 38%;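 also: enzyme fragment complementation signal reports receptor beta-arrestin coupling in cells; 0% = agonist plus DMSO wells and 100% = wells without agonist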
SENP8 confirm: confirmation of human SENP8 protease inhibitors | shares compounds with SENP7 inh | Recombinant SENP8, Z-RLRGG-aminoluciferin luminescence, 60 min | inhibition, % at 12.5 µM | 6,200 compounds, 40% hits | AID 488912;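 active = mean inhibition across replicates above about 50%, limit read from the data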
SENP6 conf: confirmation of human SENP6 protease inhibitors; shares compounds with SENP7 inh; recombinant SENP6, Z-RLRGG-aminoluciferin luminescence; inhibition, % at 12.5 µM; 6,200 compounds, 58% hits
SENP7 confirm: confirmation of human SENP7 protease inhibitors; shares compounds with SENP7 inh; recombinant SENP7, Z-RLRGG-aminoluciferin luminescence, 40 min; inhibition, % at 12.5 µM; 6,200 compounds, 69% hits
Casp3 select: inhibits human caspase-3 in SENP selectivity test; purified caspase-3, Z-DEVD-aminoluciferin luminescence, 60 min; inhibition, % at 12.5 µM; 6,200 compounds, 60% hits; shares compounds with SENP7 inh;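 active = mean inhibition above about 50%, limit read from the data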;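 also: plate controls were enzyme with DMSO for no effect and wells without caspase-3 for full effect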
Luc interf: counter-screen for SENP inhibitors: luminescence interference. Pre-incubated SENP8/Z-RLRGG-aminoluciferin, luciferase luminescence interference. 6,200 compounds, 39% hits. inhibition, % at 12.5 µM. shares compounds with SENP7 inh;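 active = mean inhibition above about 50% when retested at one dose, limit read from the data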;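 also: plate controls were DMSO wells with completed reaction for no effect and substrate without enzyme for full effect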
The depositor's hits bear a star. Shown are actives, neighbours in structure and some others; about 5% of the full set was active somewhere.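 The calls were made as follows, unless noted: active = mean inhibition above about 50% in the one-dose retest (limit read from the data); inactive = the rest.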

Screening C[C@H]1CN([C@@H](C)CO)C(=O)CCCn2nncc2CO[C@@H]1CN(C)S(=O)(=O)c1ccc(Oc2ccccc2)nc1 returned SENP8 block-2 10 and EBI2 antag -3.
For Nc1ccc2oc(-c3cccs3)nc2c1 the results were SENP8 block-1 2, SENP8 block-2 -324, AHR activator 14, SENP7 inh 17, SENP6 block 16 and EBI2 antag 2.
`CCC(CC)CN1CCC(CN2C(=O)C(=O)NC[C@@H]2CC(C)C)CC1` gave SENP8 block-2 11 and EBI2 antag -14.
Screening CCOC(=O)c1cc(-c2cc3ccccc3o2)n[nH]1 returned SENP8 block-1 33, SENP8 block-2 -8, AHR activator 11, SENP7 inh 54*, SENP6 block 72*, EBI2 antag 2, SENP8 confirm 63*, SENP6 conf 61*, SENP7 confirm 81*, Casp3 select 48 and Luc interf 33.
For CCCSc1nnc(CSc2nc(C)cc(C)n2)n1C the results were SENP8 block-1 -4, SENP8 block-2 12, AHR activator 5, SENP7 inh -7, SENP6 block -16 and EBI2 antag -3.
`O=C(Nc1ccc(Cl)cn1)c1ccc(Oc2ccccc2)cc1` gave SENP8 block-1 90*, SENP8 block-2 3, AHR activator 1, SENP7 inh 91*, SENP6 block 91*, EBI2 antag 16, SENP8 confirm 27, SENP6 conf 52*, SENP7 confirm 58*, Casp3 select 47 and Luc interf 5.
N/C(=N\OC(=O)c1ccccc1)c1cccnc1 was read as SENP8 block-1 24, SENP8 block-2 -7, AHR activator 28, SENP7 inh 56*, SENP6 block 39, EBI2 antag 7, SENP8 confirm 16, SENP6 conf 17, SENP7 confirm 61*, Casp3 select 72* and Luc interf 38.
For Cc1ccc(-n2c(SC3CCOC3=O)nc3ccccc3c2=O)cc1 (configuration not stated) the results were SENP8 block-1 4, AHR activator 10, SENP7 inh 5 and SENP6 block -4.
For O=C(C[C@H]1C/C=C\CC[C@H](Cc2ccc(F)cc2)C(=O)OC[C@@H](Cc2c[nH]c3ccccc23)NC1=O)NCCO the results were SENP8 block-1 6, SENP8 block-2 12, AHR activator 0, SENP7 inh -1, SENP6 block 12 and EBI2 antag -18.
For O=C1C=C(NCCc2ccccc2)C2(CCCCC2)O1 the results were SENP8 block-1 1, SENP8 block-2 8, AHR activator 7, SENP7 inh 0, SENP6 block 18 and EBI2 antag 18.
CC(NS(=O)(=O)c1cccc(Cl)c1)C(=O)N(C)C1CCN(C)CC1 (configuration not stated) was read as SENP8 block-1 -2, SENP8 block-2 8, AHR activator -1, SENP7 inh 7, SENP6 block -2 and EBI2 antag -9.
Cc1cccc2cc(C#N)c(SCC(=O)N3CCC(C)CC3)nc12 was read as SENP8 block-1 -10, SENP8 block-2 -33, AHR activator 42, SENP7 inh -1, SENP6 block -22 and EBI2 antag 17.
`O=C(Nc1ccc(Cl)cc1)Nc1ccccc1C(=O)NCc1ccco1` gave SENP8 block-1 84*, SENP8 block-2 -115, AHR activator -1, SENP7 inh 96*, SENP6 block 91*, EBI2 antag 6, SENP8 confirm 80*, SENP6 conf 81*, SENP7 confirm 99*, Casp3 select 78* and Luc interf 78*.
Cc1cc(C)n(-c2cc(N3CCN(C(=O)c4cccc(F)c4)CC3)ccc2[N+](=O)[O-])n1 was read as SENP8 block-1 -9, SENP8 block-2 24, AHR activator -1, SENP7 inh -1, SENP6 block -15 and EBI2 antag 11.
O=c1cc(/C=C/c2ccccc2)oc2ccccc12 was read as SENP8 block-1 55*, SENP8 block-2 -114, AHR activator 60*, SENP7 inh 49, SENP6 block 62*, EBI2 antag -15, SENP8 confirm -3, SENP6 conf 78*, SENP7 confirm 93*, Casp3 select 64* and Luc interf 73*.
N#CCSc1ccc(-c2nc3ccccc3[nH]2)cn1 was read as SENP8 block-1 48, SENP8 block-2 -238, AHR activator 11, SENP7 inh 68*, SENP6 block 7, EBI2 antag -1, SENP8 confirm 71*, SENP6 conf 68*, SENP7 confirm 89*, Casp3 select 82* and Luc interf 74*.
For COc1n[nH]c(C(=O)Nc2cc(Cl)ccc2Cl)c1[N+](=O)[O-] the results were SENP8 block-1 7, SENP8 block-2 14, AHR activator 39, SENP7 inh 10, SENP6 block 55*, EBI2 antag -3, SENP8 confirm 19, SENP6 conf 18, SENP7 confirm 42, Casp3 select 26 and Luc interf 6.
`Cc1cc(/C=N/NC(=O)c2ccoc2C)cc(C)c1O` gave SENP8 block-2 -42 and EBI2 antag 9.
Screening CSc1ccccc1NC(=O)Nc1ccc(F)c(Cl)c1 returned SENP8 block-1 68*, SENP8 block-2 13, AHR activator 3, SENP7 inh 87*, SENP6 block 77*, EBI2 antag 1, SENP8 confirm 1, SENP6 conf 76*, SENP7 confirm 96*, Casp3 select 68* and Luc interf 72*.
`O=S(=O)(c1cc(F)ccc1F)N1CCC2(CC1)OCCN2S(=O)(=O)c1cccs1` gave SENP8 block-1 -9, SENP8 block-2 9, AHR activator 0, SENP7 inh -2, SENP6 block -2 and EBI2 antag 4.
Screening S=C1c2ccccc2CN1c1ccccc1 returned SENP8 block-1 -8, SENP8 block-2 18, AHR activator 4, SENP7 inh 2, SENP6 block 5 and EBI2 antag 2.
